In all, about 1,900 compounds went through this assay and about 1,200 (63%) were called active. Cut-off read from the data, not from the text of the source: active = inhibition above about 22%; inactive = the rest. So high a share suggests a set chosen from earlier hits. Not all results are given here.
Test: cytotoxic compounds in IEC-6 epithelial cells, confirmation, cytotoxicity control, cell-based, luminescence (AID 1907);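 note: 0% = vehicle and 100% = reference cytotoxic drug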
Conditions: IEC-6 rat intestinal epithelial viability, at 5 µM, stronger effect = higher value

| SMILES | inhibition |
| --- | --- |
| COc1cccc(C(=O)Nc2ccc(N3CCN(C(=O)c4ccco4)CC3)cc2)c1 | 23.9% (active) |
| CC1CCCCN1S(=O)(=O)c1ccc(C(=O)Nc2nnc(-c3cccs3)o2)cc1 (stereo not given) | 18.5% (inactive) |
| COC(=O)Nc1nc2ccc(Sc3ccccc3)cc2[nH]1 | 53.4% (active) |
| CCOC(=O)CSC1=C(C#N)C(c2sccc2C)CC(=O)N1 (stereo not given) | 51.2% (active) |
| CC(=O)NC1=NN(C(C)=O)C(C)(c2ccc(Cl)s2)S1 (stereo not given) | 41.6% (active) |
| Cc1cccc(/C=N/NC(=O)CNc2cccc3ccccc23)n1 | 26.7% (active) |
| Cc1cccc(CS(=O)(=O)c2ncc(Cl)c(C(=O)Nc3ccc(F)cc3)n2)c1 | 22.5% (active) |
| COc1ccc(CS(=O)/C(Cl)=C(/Cl)C(=O)Nc2ccc(OC)nc2)cc1 (stereo not given) | 73.2% (active) |
| CC(C)OCCCNc1ncnc2c1[nH]c1ccc(F)cc12 | 34.4% (active) |
| CCCOc1ccccc1C1CC(=O)Nc2cc3c(cc21)OCO3 (stereo not given) | 56.8% (active) |
| CCOc1cccc(-n2nnnc2-c2ccc(OC)cc2)c1 | 39.2% (active) |
| Nc1c(C(=O)NCc2ccccc2)nnn1Cc1cccc(Cl)c1 | 22.8% (active) |
| CSc1nnc(NC(=O)c2nc(S(=O)(=O)Cc3ccc(C)cc3)ncc2Cl)s1 | 14.9% (inactive) |
| Cc1ccc(S(=O)(=O)C2(S(=O)(=O)c3ccc(C)cc3)CCCC2)cc1 | 23.1% (active) |
| Cc1ccc(Nc2nc(N3CCOCC3)nc(N3CCOCC3)n2)cc1Cl | 63.1% (active) |
| COc1ccc(NC(=O)/C(Cl)=C(/Cl)S(=O)Cc2ccc(C)cc2)cn1 (stereo not given) | 89% (active) |
| Cc1ccc(/C=N/NC(=O)COc2ccccc2-c2ccccc2)cc1 | 72.2% (active) |
| Cn1nccc1C(=O)NC1CCCc2c1cnn2-c1ccc(F)cc1F (stereo not given) | 23.2% (active) |
| CSc1nc(N(C)NC(=O)c2cccc(C)c2)c2ccccc2n1 | 76.1% (active) |
| COc1ccc2c(c1OC)C(=O)OC2Nc1nc(-c2ccccc2)cs1 (stereo not given) | 25% (active) |
| COc1ccccc1N1CCN(C(=O)c2cc(=O)c3cc(C)cc(C)c3o2)CC1 | 60% (active) |
| CC[C@H]1CN2CCc3cc(OC)c(OC)cc3[C@@H]2C[C@@H]1C[C@H]1NCCc2cc(OC)c(OC)cc21 | 97.2% (active) |
| CCN1/C(=C/c2ccc3ccc(C)cc3[n+]2CC)Sc2ccccc21 | 39.8% (active) |
| COc1ccccc1NC(=O)c1ccc(C)s1 | 5.92% (inactive) |
| O=c1cc(-c2ccccc2)[nH]c2cc(F)ccc12 | 53.6% (active) |

Reference: PubChem BioAssay AID1907 (The Scripps Research Institute Molecular Screening Center, 2009)
